Data: PubChem BioAssay AID652067 (The Scripps Research Institute Molecular Screening Center, 2013)
About 5,400 (1.5%) of roughly 370,000 compounds were called active. The full list was thinned out, with actives kept by preference. A number with no mark means an inactive call.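 How the source made its calls: active means activation above the mean of all tested compounds plus 3 SD (cut at about 5.5% in these data); inactive means the rest.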

Tested on: DAF-12 nuclear receptor (Haemonchus contortus)
Assay: hcDAF-12 driven luciferase reporter activation – cell-based, luminescence, HEK293, lit1-tk-luc reporter, primary screen (AID 652067);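 further: 100% = response to 3 µM Δ7-dafachronic acid high control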
Conditions: HEK293 hcDAF-12 lit1-tk-luc reporter, at 6.8 µM, active compounds read high, 0% DMSO, 100% Δ7-dafachronic acid

Compound	activation
C=CCN1[C@H](CC(C)C)COc2cccc(N3CCCC3)c2S1(=O)=O	1.33%
O=C(NC1CCC1)c1ccc(C#Cc2cccc(F)c2)c[n+]1[O-]	1.33%
O=C(CSc1nnc(COc2ccccc2)n1-c1ccc(Cl)cc1)Nc1ccc2c(c1)OCO2	-0.19%
N#CC(=C1SC=CS1)c1nc(-c2ccccc2)cs1	5.72% (active)
Nc1ncnc2c1ncn2[C@@H]1O[C@H](C(=O)N[C@@H](CCc2ccccc2)C(=O)N2CCCN(Cc3cccs3)CC2)[C@@H](O)[C@H]1O	-0.84%
Cc1ccc2[nH]c(C(=O)O)c(NC(=O)c3ccccc3[N+](=O)[O-])c2c1	3.39%
COc1ccccc1N1CCC(N2CCN(CC(C)(C)C)C(CCO)C2)CC1 (stereo not given)	-0.72%
FC(F)(F)c1cccc(NC(=S)OC2CCC23CCC(c2ccccc2)CC3)c1 (stereo not given)	-0.73%
C[C@@H]1ON(C)[C@H]2C[C@H]3c4[nH]c5cccc(-c6ccc7c(c6)OCO7)c5c4CCN3C[C@@H]12	-1.17%
CC(CNC(=O)c1ccc(Br)o1)NC(=O)c1ccc(Br)o1 (stereo not given)	-0.92%
O=C(NNC(=O)c1ccccc1O)c1ccccc1O	5.92% (active)
NC(=O)c1ncn([C@@H]2O[C@H](C(=O)O)[C@@H](O)[C@H]2O)n1	-0.43%
CC(C)Nc1nnc(SCC(=O)c2c[nH]c3ccccc23)s1	4.15%
COc1ccc(OC)c(-n2c(=S)[nH]c3cc(C(=O)N4CCCCC4)ccc3c2=O)c1	-1.94%
CS(=O)(=O)Nc1ccccc1C(=O)OCC(=O)NC1CC1	0.83%
Cc1ccnc(-n2sc3ccccc3c2=O)n1	4.36%
O=C(c1cc(-c2ccccc2O)on1)N1CCCC1	7.33% (active)
COc1ccc(CNC(=O)c2ccc3oc(C(C)C)nc3c2)cc1	6.74% (active)
Cc1cccc(Nc2nc(-c3ccccc3)cs2)n1	13% (active)
CN(C)CCNC(=O)c1ccc(Cl)c2cc3ccccc3nc12	13.5% (active)
CC(C)(C)C(=O)Nc1c(Br)c(C2CC2)nn1-c1ccccc1	-0.94%
O=C(Nc1cc(F)cc(F)c1)OC1CCC12CCC(c1ccccc1)CC2 (stereo not given)	1.63%
COc1cccc(CN(C)C(=O)CC23CC4CC(CC(C4)C2)C3)c1OC	-1.43%

Compound	activation
CN(C(=O)COC(=O)c1cc(-c2ccco2)nc2ccccc12)C1CCS(=O)(=O)C1 (stereo not given)	1.58%
c1csc(-c2nnc(SCc3nc4ccccc4[nH]3)o2)c1	0.87%
O=C(Cc1c[nH]c2ccccc12)N/N=C/c1cccc(F)c1	-2.14%
COc1ccc(C2CC(c3cccs3)=NN2C(=O)COC(=O)c2cc3ccccc3cc2O)cc1OC (stereo not given)	-1%
O=C(C1CCN(S(=O)(=O)c2ccccc2)CC1)N1CCN(C2CCCCC2)CC1	-1.68%
CCOC(=O)/C=C/CN(C(=O)OC(C)(C)C)S(=O)(=O)N1CC=CC1	-0.7%
O=C(NC1CCCCC1)C(c1cc2ccccc2o1)n1c(=O)c(-c2ccco2)nc2ccccc21 (stereo not given)	9.06% (active)
COC(=O)C1(S(=O)(=O)C2(C(=O)OC)CCCC2)CCCC1	-1.17%
CN(CC(=O)Nc1ccc(Cl)cc1)C(=O)CNC(=O)c1ccc2ccccc2c1	6.25% (active)
O=C(Nc1c(Cl)c(C2CC2)nn1-c1ccccc1)C(Cl)(Cl)Cl	-0.16%
CCOC(=O)c1c(NC(=O)C2(C)Cc3ccccc3C(=O)O2)sc2c1CCCC2 (stereo not given)	-3.38%
CCOC(=O)/C=C/c1ccccc1O	-0.51%
Cc1cc(OCc2cc(C(=O)NCc3cc(C(C)C)no3)no2)cc(C)c1Cl	8.95% (active)
Cn1cccc1C(=O)N1CCc2ccccc2C1	0.07%
Nc1nc2c(ncn2[C@@H]2O[C@H](C(=O)N[C@H](Cc3ccccc3)C(=O)NCC3CCCCC3)[C@@H](O)[C@H]2O)c(=O)[nH]1	1.38%
CCn1cc(CN2CCN(CC(C)(C)C)C(CCO)C2)c2ccccc21 (stereo not given)	7.54% (active)
CN1C(=O)/C(=N/OC(=O)c2ccccc2Br)c2ccccc21	-0.66%
CCC[C@H]1C(=O)CC[C@@]23CCCN2C(=O)CCC[C@@H]13	0.52%
CCOc1ccccc1-c1cc(C(=O)N/N=C(\C)c2cccnc2)c2ccccc2n1	1.52%
O=C(O)Cn1c(Cc2ccccc2)nc2ccccc21	0.35%
CC(=O)OC12CCCN(C1)/C(=C/c1ccncc1)C2 (stereo not given)	-0.38%
S=C1NC(c2ccccc2)=NCN1c1ccc(Br)cc1	-0.59%
C[C@H]1[C@H](NC(=O)c2cccc(N(C)C)c2)CC[C@@]23CCCN2C(=O)CCC[C@@H]13	-1.72%

Compound	activation
C(=N\Nc1ccc2ccccc2n1)/c1ccc2c(c1)OCO2	7.26% (active)
Cc1ccc(C(=O)Nc2nnc(C3=COCCO3)o2)cc1C	1.47%
CCOP1(=O)C=C(C(C)(C)C)OC1c1ccc(F)cc1 (stereo not given)	-0.68%
CC(=NNC(N)=O)c1ccc(Cl)c(-n2cccc2)c1	0.37%
CC(=O)OCCN1CCCC12CCC(c1ccccc1)CC2 (stereo not given)	-0.23%
Cc1cc(OC(=O)NCCc2ccc(F)cc2)ccc1F	-1.94%
CCOc1ccccc1NC(=O)c1cccnc1	-0.55%
O=C(CSc1nc2ccccc2s1)N=Nc1c(O)[nH]c2ccccc12	-1.5%
C[C@H]1CCC/C=C/C(=O)c2c(O)cc(O)cc2CC(=O)O1	-4.76%
CCC(C)[C@@H](C(=O)OC)N(CCc1cn(Cc2ccccc2)nn1)S(=O)(=O)c1ccccc1Br (stereo not given in full)	-2.4%
CC(=O)/C(=N\Nc1ccc(Cl)cc1Cl)Sc1cccc2cccnc12	-1.47%
COc1ccccc1Nc1ncc(C(C)=O)c(C)n1	-0.49%
CCCCCCCCN1C(=O)[C@@H](CC(=O)NCc2ccc(C)o2)C[C@@]2(C(=O)OC)C1=C[C@H](C(C)(C)C)O[C@@H]2C	0.67%
CN(C(=O)CSc1nnc(Nc2ccccc2)s1)C1CCS(=O)(=O)C1 (stereo not given)	-0.76%
COCc1cc(N2CCN(C(=O)OC(C)(C)C)C[C@@H]2C)ccc1N1CCN(Cc2ccccc2)[C@H](C)C1	-1.75%
Cn1c(SCC(=O)N/N=C/c2ccc(O)c(O)c2)nc2ccccc21	0.79%
Cc1ccc(C(=O)NNC2=Nc3cc([N+](=O)[O-])ccc3OC2)cc1	2.34%
Cc1nc2ccccc2nc(C)c1=NOCc1ccc(Cl)cc1Cl	6.04% (active)
Cc1ccc(NC(=O)c2cc([N+](=O)[O-])ccc2Cl)c(O)c1	6.38% (active)
COC(=O)c1cc2c(c3c4ccccc4n(S(=O)(=O)c4cccc(C)c4)c13)C(=O)N(Cc1ccccc1)C2	1.43%
COc1ccccc1-c1ccc([C@@H]2C[C@H]3[C@H](CON3C)CN2S(=O)(=O)c2cc(Cl)cc(Cl)c2)cc1	1.1%
CCOC(=O)C1CCN(C(=O)C(C)(C)NC(=O)Nc2ccc(F)c(F)c2)CC1	-0.52%
COCCN1CCN(C(=O)c2cc(COc3ccc(F)cc3Cl)on2)CC1	-1.75%

Compound	activation
CCCn1cc(SCC(N)=O)c2ccccc21	2.17%
COc1ccc(-c2cc(C3CCN(c4ncccc4[N+](=O)[O-])CC3)[nH]n2)cc1	-1.95%
CCCCNC(=O)C[C@H]1C(=O)N(Cc2ccc(OC)cc2)C2=CCCC[C@@]21C(=O)OCC	-4.06%
O=C(O)CC(CC(=O)N1CCOCC1)c1ccccc1 (stereo not given)	-2.07%
CC(C)N(Cc1ccccc1)C(=O)COC(=O)c1cnccn1	-0.24%
COc1ccccc1-c1sc2ccccc2c1C#CC1(O)CCCCC1	1.87%
Clc1ccccc1-c1cc(COc2ccc3ccccc3c2)no1	-2.26%
O=C(NC1CCCC1)c1cc(-c2ccccc2)on1	4.69%
O=C(NCc1cccs1)C1CCN(S(=O)(=O)c2ccccc2[N+](=O)[O-])CC1	-1.15%
Cc1cc(N=Nc2ccc3ccccc3c2)ccc1O	9.93% (active)
COc1ccc2oc(N)c(C=O)c(=O)c2c1	-0.56%
CCS(=O)(=O)c1cc([N+](=O)[O-])c(Sc2ccccc2N)s1	7.01% (active)
O=C(Oc1ccc([N+](=O)[O-])cc1)c1ccc2ccccc2n1	8.61% (active)
CC(CC(=O)Nc1ccccc1)n1ccnc1 (stereo not given)	5.72% (active)
C=CCN1C(=O)N(Cc2ccccc2)c2ccccc2S1(=O)=O	2.1%
COCn1c(C(O)c2ccccc2)cc2ccccc21 (stereo not given)	6.22% (active)
Cc1ccc(NC(=O)c2cc(C)nn2-c2ccccc2)c(C)c1	-2.18%
Nc1ncnc2c1ncn2[C@@H]1O[C@H](C(=O)N[C@@H](CCc2ccccc2)C(=O)NCC(=O)N2CCOCC2)[C@@H](O)[C@H]1O	-0.25%
COc1ccc(-c2cc(C(=O)NC(Cc3c[nH]c4ccccc34)C(=O)O)c(C)o2)cc1OC (stereo not given)	6.3% (active)
Cc1ccc(/C=N/NC(=O)c2sccc2OCc2ccc(F)cc2)cc1	0.06%
COc1ccc2cc(C(=O)C3CCCN(C(=O)c4sc(C)nc4C)C3)ccc2c1 (stereo not given)	-2.25%
